Data published in PubChem BioAssay (Tox21).
Values without a mark were called inactive. Inconclusive results are not listed. Entries that show only a call come without a potency. Active and inactive are the calls of the source. The call rests on the fitted dose curve; in most records, active means well fitted curve in the direction sought with a large enough effect in the repeat runs; inconclusive means weak or mixed curves; inactive means no such curve, though single readings can be large; an effect the other way counts as inactive or inconclusive.

How the values were obtained:
[1] = qHTS RealTime-Glo MT Cell Viability Assay in HEK293 cells - 16 hour (AID 1224872); further: top concentration of the series differs between compounds; nearly all actives have a fitted effect of over 50% in size
How it was run: (§1)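 Reads taken at 0, 8, 16, 24, 32 and 40 h from the same wells. HEK293 cells (600/well) carried RealTime-Glo reagents from seeding, with compound added after a 5 h settle at 37 C.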

[2] = qHTS RealTime-Glo MT Cell Viability Assay in HepG2 cells - 8 hour (AID 1224873); further: nearly all actives have a fitted effect of over 55% in size
How it was run: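 Real-time viability: cells seeded at 600 per well together with NanoLuc and cell-permeant prosubstrate, compounds added after 5 h incubation. Luminescence tracked at 0, 8, 16, 24, 32 and 40 h of exposure.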

[3] = A CellTox Green Cytotoxicity Assay to monitor cytotoxicity in HEK293 cells - 24 hour (AID 1224875); further: nearly all actives have a fitted effect of over 45% in size; further: potency means the concentration at half of the fitted maximal effect
How it was run: (§2)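 HEK293 cells, 600/well, were preincubated 5 hours and then exposed to compounds at 37 C for up to 40 hours. A cell-impermeant cyanine dye staining dead-cell DNA was read by fluorescence at 0, 8, 16, 24, 32 and 40 h time points.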

[4] = A CellTox Green Cytotoxicity Assay to monitor cytotoxicity in HepG2 cells - 16 hour (AID 1224876); further: nearly all actives have a fitted effect of over 45% in size; further: potency means the concentration at half of the fitted maximal effect
How it was run: (§3)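 HepG2 cells, 600/well, preincubated 5 h with CellTox Green dye, then exposed to Tox21 compounds in DMSO at 37 C for up to 40 h. Dead-cell DNA fluorescence read at the indicated time point.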

[5] = qHTS RealTime-Glo MT Cell Viability Assay in HepG2 cells - 32 hour (AID 1224877); further: nearly all actives have a fitted effect of over 55% in size
How it was run: (§4)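 HepG2 suspension premixed with RealTime-Glo reagents is plated at 600 cells per well and left 5 h at 37 C/5% CO2. Compounds in DMSO then go in, and bioluminescence reflecting viable cell number is recorded over 40 h.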

[6] = A CellTox Green Cytotoxicity Assay to monitor cytotoxicity in HepG2 cells - 24 hour (AID 1224878); further: nearly all actives have a fitted effect of over 45% in size; further: potency means the concentration at half of the fitted maximal effect
How it was run: as §3

[7] = A CellTox Green Cytotoxicity Assay to monitor cytotoxicity in HepG2 cells - 40 hour (AID 1224879); further: nearly all actives have a fitted effect of over 40% in size; further: potency means the concentration at half of the fitted maximal effect
How it was run: as §3

[8] = qHTS RealTime-Glo MT Cell Viability Assay in HEK293 cells - 0 hour (AID 1224880); further: top concentration of the series differs between compounds; nearly all actives have a fitted effect of over 45% in size
How it was run: (§5)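 600 cells/well were plated with the nonlytic NanoLuc/prosubstrate reagent, pre-incubated 5 h, then given 23 nL of compound in DMSO. Incubation at 37 C for 40 h, with luminescence from viable-cell-reduced substrate read repeatedly from 0 h.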

[9] = A CellTox Green Cytotoxicity Assay to monitor cytotoxicity in HEK293 cells - 32 hour (AID 1224881); further: nearly all actives have a fitted effect of over 40% in size; further: potency means the concentration at half of the fitted maximal effect
How it was run: as §2

[10] = A CellTox Green Cytotoxicity Assay to monitor cytotoxicity in HepG2 cells - 0 hour (AID 1224882); further: nearly all actives have a fitted effect of over 35% in size
How it was run: as §3

[11] = A CellTox Green Cytotoxicity Assay to monitor cytotoxicity in HepG2 cells - 32 hour (AID 1224883); further: nearly all actives have a fitted effect of over 50% in size; further: potency means the concentration at half of the fitted maximal effect
How it was run: as §3

[12] = A CellTox Green Cytotoxicity Assay to monitor cytotoxicity in HEK293 cells - 8 hour (AID 1224884); further: nearly all actives have a fitted effect of over 35% in size
How it was run: as §2

[13] = qHTS RealTime-Glo MT Cell Viability Assay in HepG2 cells - 16 hour (AID 1224885); further: nearly all actives have a fitted effect of over 50% in size
How it was run: as §4

[14] = qHTS RealTime-Glo MT Cell Viability Assay in HEK293 cells - 8 hour (AID 1224887); further: nearly all actives have a fitted effect of over 50% in size; further: potency means the concentration at half of the fitted maximal effect
How it was run: as §5

[15] = A CellTox Green Cytotoxicity Assay to monitor cytotoxicity in HEK293 cells - 16 hour (AID 1224888); further: nearly all actives have a fitted effect of over 35% in size
How it was run: as §2

[16] = qHTS RealTime-Glo MT Cell Viability Assay in HepG2 cells - 0 hour (AID 1224889); further: nearly all actives have a fitted effect of over 50% in size
How it was run: as §4

[17] = A CellTox Green Cytotoxicity Assay to monitor cytotoxicity in HepG2 cells - 8 hour (AID 1224890); further: nearly all actives have a fitted effect of over 45% in size
How it was run: as §3

[18] = qHTS RealTime-Glo MT Cell Viability Assay in HEK293 cells - 40 hour (AID 1224874); conditions: RealTime-Glo luminescence; max response: active compounds read low; further: nearly all actives have a fitted effect of over 50% in size; further: potency means the concentration at half of the fitted maximal effect
How it was run: as §5

[19] = qHTS RealTime-Glo MT Cell Viability Assay in HEK293 cells - 24 hour (AID 1224886); further: nearly all actives have a fitted effect of over 50% in size; further: potency means the concentration at half of the fitted maximal effect
How it was run: as §1

Structure (SMILES) | Potency [1] | Potency [2] | Potency [3] | Potency [4] | Potency [5] | Potency [6] | Potency [7] | Potency [8] | Potency [9] | Potency [10] | Potency [11] | Potency [12] | Potency [13] | Potency [14] | Potency [15] | Potency [16] | Potency [17] | Potency [18] | Potency [19] | max response [18]
CN(C)c1ccc(N(C)C)cc1 | inactive | inactive | inactive | inactive | inactive | inactive | inactive | inactive | inactive | inactive | inactive | inactive | inactive | 34.8 µM (active) | inactive | inactive | inactive | – | – | –
CN1[C@@H]2CC[C@H]1CC(OC(=O)c1cc(Cl)cc(Cl)c1)C2 (stereo partly drawn) | inactive | inactive | inactive | 21.3 µM (active) | – | 23.9 µM (active) | 23.9 µM (active) | – | inactive | inactive | 23.9 µM (active) | inactive | – | inactive | – | inactive | inactive | – | – | –
COc1ccc(-c2ccccc2)cc1NNC(=O)OC(C)C | – | – | – | inactive | inactive | inactive | inactive | – | – | inactive | inactive | inactive | – | – | inactive | inactive | inactive | 51 µM (active) | 51 µM (active) | –
CCCC(Cn1cncn1)c1ccc(Cl)cc1Cl (stereo not drawn) | – | – | – | – | inactive | – | – | – | – | inactive | 49 µM (active) | inactive | – | – | – | inactive | inactive | 21.9 µM (active) | 21.9 µM (active) | –
[CH3][Sn]([CH3])([Cl])[Cl] | – | inactive | inactive | inactive | inactive | inactive | – | inactive | inactive | inactive | inactive | inactive | inactive | inactive | – | inactive | inactive | – | – | –
NCCCNCCCN | inactive | inactive | – | inactive | inactive | inactive | inactive | inactive | 62.6 µM (active) | inactive | inactive | inactive | inactive | inactive | – | inactive | inactive | – | inactive | -7.03%
CC1CC(CC2CCC(N)C(C)C2)CCC1N (stereo not drawn) | – | inactive | 62.7 µM (active) | inactive | inactive | inactive | inactive | inactive | – | inactive | inactive | inactive | inactive | inactive | inactive | inactive | inactive | 55.8 µM (active) | 44.4 µM (active) | –
